According to PubChem BioAssay AID2314 (National Center for Advancing Translational Sciences (NCATS), 2010):
The campaign covered roughly 300,000 compounds. About 37,000 (12%) were called active. The list comes from a sample in which actives are over-represented; it also holds similar structures and randomly drawn compounds. A number with no mark means an inactive call. Cut-off read from the data, not from the text of the source: active = max response mostly above about 13% (no sharp cut-off); inactive = mostly below about 14%.

Experiment: Cycloheximide Counterscreen for Small Molecule Inhibitors of Shiga Toxin; note: read at 38.3 µM for the half of the compounds with a filed dose; 0% is about no effect
Conditions: cell reporter, cycloheximide protein synthesis inhibition counterscreen; stronger effect = higher value

SMILES | max response
COC(=O)C1=C(C)NC(=O)NC1/C=C/c1ccccc1 (stereo not drawn) | 0.456%
O=C(c1ccccc1)N1CCC(CC2CC(c3ccc(Cl)cc3)=NO2)(C(=O)NCC2CCCCC2)CC1 (stereo not drawn) | -1.39%
O=C(C1CC1)N1N=C(c2ccc(Br)cc2)CC1(O)C(F)(F)F (stereo not drawn) | -6.68%
N#Cc1cc([N+](=O)[O-])ccc1NCC1CCCO1 (stereo not drawn) | -4.48%
Cc1ccc2sc(N(CCN(C)C)C(=O)/C=C/c3cccs3)nc2c1C | -8.25%
Cc1cc(C)cc(NC(=S)NCCc2c[nH]c3ccccc23)c1 | -3.82%
COc1cccc(NC(=O)CN(C)C(=O)Cc2ccc(Cl)cc2Cl)c1 | -1.79%
COc1ccccc1OCc1ccc(C(=O)N2CCN(C)CC2)o1 | 1.3%
COC(=O)c1[nH]c2ccc(Br)cc2c1NC(=O)Oc1ccccc1 | 47% (active)
Cc1cc(N)n2nc(-c3ccc(C(C)(C)C)cc3)cc2n1 | 46.8% (active)
O=C(NC(=O)N1CCOCC1)c1ccccc1 | 4.39%
COc1ccccc1C(=O)Nn1c(-c2cccs2)nc2ccccc2c1=O | 2.63%
CCN1C(=O)/C(=c2\s/c(=C3\Sc4ccccc4N3C)c(=O)n2C)N(C)C1=S | 22.3% (active)
Cc1ccc(OCC(=O)NC(C)c2ccccc2)cc1C (stereo not drawn) | -1.54%
O=C(Nc1ccc(NC(=O)c2ccco2)c(Cl)c1)c1cccc([N+](=O)[O-])c1 | 5.37%
CN1C2CCC1CC(NC(=O)c1ccc([N+](=O)[O-])cc1)C2 (stereo not drawn) | -3.99%
Cc1ccc(-c2csc(NC(=O)Cn3[nH]c(=O)c4ccccc4c3=O)n2)cc1 | 11.5%
O=S(=O)(c1cccs1)N1CCc2ccccc2C1 | -2.33%
CCc1ccc(CNC(=O)C2CC(=O)N(CCc3ccc(C)cc3)C2)cc1 (stereo not drawn) | 0.654%
c1ccc2c(c1)CSc1sccc1C2=C1CCNCC1 | -3.55%
COc1ccc(CNC(=O)CN(Cc2ccccc2Cl)C(=O)c2csnn2)cc1 | -2.08%
COc1ccc(CNC(=O)C(C)NCc2ccccc2Cl)cc1 (stereo not drawn) | -2.73%
O=c1c2c(-c3ccccc3)ccnc2[nH]n1-c1ccccc1 | 9.85%
O=C(NCc1ccncc1)C1CCN(C(=O)c2cccc(Cl)c2)CC1 | -4.47%

SMILES | max response
Nc1nc(Nc2ccccc2F)nc(NC2CCCCC2)c1[N+](=O)[O-] | -1.02%
Cc1ccc(NC(=O)Cn2nnc(C(=O)NCc3ccco3)c2N)c(C)c1 | 9.89%
C=CCOc1ccc(/C=C2\SC(=S)N(CCC(=O)O)C2=O)cc1 | -2.97%
c1ccc(-n2nnnc2NC2CCCCCC2)cc1 | -1.89%
O=C(Nc1ccc(S(=O)(=O)N2CCCCCC2)cc1)c1c(F)cccc1F | 16.3% (active)
CC(C)C[C@@H](COc1ccccc1)N1CCN(CC(C)C)CCC1=O | 12.1%
CCC(=O)N(Cc1cc2cc(OC)ccc2[nH]c1=O)c1ccccc1C | -0.76%
Cc1ccc(Nc2cc(C)nc3c(C)ccc([N+](=O)[O-])c23)cc1 | 0.487%
c1ccc(-c2cn3cccnc3n2)cc1 | 15.7% (active)
COc1ccc(CNC(=O)/C(C#N)=C/c2cccc(OC)c2OC)cc1 | -1.4%
O=C(N/N=C/c1cccc(OCc2ccccc2)c1)c1ccc(Br)o1 | 47.1% (active)
COc1cccc(NC(=S)NCc2ccccn2)c1 | 72.3% (active)
O=C(N/N=C/c1ccc(O)c2ccccc12)c1cccnc1 | 15.4%
CN(C)CCSc1nc(N)c2c3c(sc2n1)COC(C)(C)C3 | -2.73%
COCCNC(=O)c1ccc(N2CCC3(CC2)OCCO3)c([N+](=O)[O-])c1 | -2.09%
Cc1cc(C)c(S(=O)(=O)c2ccc(F)cc2C)c(=O)[nH]1 | 0.432%
O=C(CC(NC(=O)c1ccccc1)c1ccccc1)Nc1ccc(F)c(F)c1 (stereo not drawn) | 1.73%
CCc1ccccc1OCC(=O)Nc1ccc2c(c1)OCCO2 | 35.2% (active)
COc1ccc(-c2cc(C(=O)NC(C(=O)O)C(C)C)c(C)o2)cc1OC (stereo not drawn) | 28.2% (active)
C=CCn1c(=S)[nH]c2scc(-c3ccco3)c2c1=O | -1.66%
CN1CCN(C(=O)COc2ccc(C(C)(C)C)cc2Br)CC1 | -0.455%
COc1ccc(Nc2nnc(C)c3ccccc23)cc1 | 29.8% (active)
O=C(Cn1cncn1)N/N=C/c1c2ccccc2cc2ccccc12 | 10.8%
CCOC(=O)/C(C#N)=C/c1ccc(N2CCN(Cc3ccccc3)CC2)cc1 | 10.2% (active)

SMILES | max response
Cc1ccc2nc(-c3ccccn3)cc(C(=O)Nc3ccc4c(c3)OCO4)c2c1 | 20.8%
CSc1nsc(SCC(=O)Nc2cc(C(=O)O)ccc2C)n1 | 1.8%
COc1cc(/C=N/Nc2nc3ccccc3s2)ccc1O | 72.3% (active)
COc1ccc(-c2cc(=O)oc3cc(OCC(=O)N[C@@H](Cc4c[nH]c5ccccc45)C(=O)O)ccc23)cc1 | 0.573%
COc1ccc(-n2cnc3cc(C(=O)NC4CCCC4)ccc32)cc1 | -1.06%
O=C1CCN(Cc2ccccc2)CCN1[C@H](CSc1ccccc1)c1ccccc1 | -1.82%
O=C(Nc1ccc(N2CCCC2=O)cc1)c1cncc(Br)c1 | 1.75%
O=C(/C=C/c1ccc(F)cc1)NC(=S)NNC(=O)c1cccnc1 | -1.85%
CC(NC(=S)Nc1ccccc1)C1COc2ccccc2O1 (stereo not drawn) | -3.29%
CCN1CCN(c2ccc(NC(=O)c3cnccn3)cc2)CC1 | 26% (active)
CC1(C)CC(N2CCN(C(c3ccccc3)c3ccccc3)CC2)=CC(=[N+]2CCCCC2)C1 | -1.68%
COc1ccc(Cc2nc3ccc(C(=O)NCC4CCOCC4)cc3o2)cc1OC | 23.6% (active)
COc1ccc(Cc2nnc(NC(=O)Cc3cccs3)s2)cc1 | 12.7%
O=C(O)CN1c2cccc3cccc(c23)S1(=O)=O | 8.16%
Cc1cccc(CSc2nnc(Cn3c(=O)sc4ccccc43)n2C)c1 | -3.59%
O=C(OCC1O[C@@H](OC(=O)c2cc(O)c(O)c(O)c2)[C@@H](OC(=O)c2cc(O)c(O)c(O)c2)[C@@H](OC(=O)c2cc(O)c(O)c(O)c2)[C@@H]1OC(=O)c1cc(O)c(O)c(O)c1)c1cc(O)c(O)c(O)c1 (stereo partly drawn) | -3.49%
O=C(O)CCC(=O)N(Cc1ccccc1)Cc1ccccc1 | -1.7%
Cc1cc(N/N=C\c2ccc(Br)cc2)nc(-n2nc(C)cc2C)n1 | -2.43%
COC(=O)C1=CN(Cc2ccc(OC)cc2)C=C(C(=O)OC)C1c1ccc(O)c(OC)c1 | -3.7%
O=C(COC(=O)c1ccc(Cl)nc1)NCc1cccs1 | -2.61%
O=C(CN1C(=O)S/C(=C\c2ccccc2F)C1=O)NCCCn1ccnc1 | -0.628%
Clc1cccc(Cl)c1OCCOCCNCc1ccccc1 | 1.5%
Cc1ccc(CCN2CC(C(=O)NCCc3ccccc3)CC2=O)cc1 (stereo not drawn) | 20.4%
Cc1cccc(N2CCN(S(=O)(=O)c3ccc(-c4cc(C)no4)s3)CC2C)c1 (stereo not drawn) | -3.69%

SMILES | max response
C=CCN1CN(S(=O)(=O)c2ccc(OC)cc2)c2nc3ccccc3nc21 | 15.9%
COc1cc2ccccc2cc1C(=O)Nc1ccc(N2CCOCC2)cc1 | 8.83%
Cc1ccc(Nc2nc(-c3sc(NC(=O)c4ccccc4)nc3C)cs2)cc1 | 8.35%
Cc1ccnc(NC(=O)C2CCN(S(=O)(=O)c3c(C)c(C)cc(C)c3C)CC2)c1 | 13.3% (active)
C/C(=N\Nc1ccc([N+](=O)[O-])cc1)c1ccc(-n2nncc2C(C)(C)C)cc1 | -3.73%
CCOc1ccc(C2/C(=C(/O)c3ccc4c(c3)CC(C)O4)C(=O)C(=O)N2CCCn2ccnc2)cc1 (stereo not drawn) | 0.806%
O=C(CCCOc1ccc(Cl)cc1Cl)NNC(=O)C1CCC1 | 3.02%
CN(C)CCCN(C(=O)c1ccc(S(=O)(=O)N2CCCc3ccccc32)cc1)c1nc2ccc(F)cc2s1 | 0.524%
COc1ccc(NC(=O)CCCNC(=O)Cn2cnc3sc4c(c3c2=O)CCCC4)cc1OC | -1.82%
COc1ccc(C(=O)NCCc2ccc(S(N)(=O)=O)cc2)cc1OC | 9.83%
O=C(NC1CCCCCCC1)c1cccs1 | 34% (active)
C=CCN1C(=O)C(O)(CC(=O)c2ccc(Cl)cc2)c2ccccc21 (stereo not drawn) | -1.68%
CC1=C(C(=O)OCC2CCCCC2)C(c2ccc(F)cc2)NC(=O)N1 (stereo not drawn) | -1.88%
Cc1ccc([N+](=O)[O-])cc1S(=O)(=O)N1CCCN(C)CC1 | -0.621%
COC(=O)c1ccc(/C=N/N2C(C)CCCC2C)cc1 (stereo not drawn) | 32.3% (active)
Cc1nc2c(C(=O)NCc3cccs3)cnn2c(C)c1Cc1ccc(F)cc1 | 0.665%
NNC(=O)CNC(c1ccccc1)c1cc(Cl)ccc1NC(=O)c1ccccc1 (stereo not drawn) | -3.14%
COc1cccc(CNC(=O)C2CC(=O)N(C3CCCCCCC3)C2)c1 (stereo not drawn) | 24.6%
CN(CC(=O)Nc1ccccc1C(F)(F)F)C(=O)Cc1ccccc1F | -1.32%
Cc1ccc(CNC(=O)Cn2c(=O)c3sccc3n(Cc3cccc([N+](=O)[O-])c3)c2=O)cc1 | 3.82%
CC(=O)Nc1cccc(C(=O)OCN2C(=O)c3ccccc3C2=O)c1 | -2.39%
